This is part of a sample that, as a whole, favours compounds with a hit. Of some 79,000 tested, about 15% had one in any assay. Values without a mark were called inactive. No stated cut-off is given here; in the data, active means growth inhibition above about 70%; inactive means the rest.
assay: NCI Yeast Anticancer Drug Screen. Data for the bub3 strain (AID 167); conditions: S. cerevisiae bub3 mutant strain, at 50.0 µM, stronger effect = higher value
Method in brief: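 Part of a panel of yeast mutants defective in DNA damage repair or cell cycle regulation. Each strain is grown with compound, and inhibition is calculated relative to solvent-treated cultures.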

Row | Compound | growth inhibition
1 | COC(=O)c1c(-c2ccc3c(c2)OCO3)cn(C)c1C | 7.55%
2 | CC1=C(Br)C(=O)C(C(C)C)=CC1=O | 3.5%
3 | CCCCC1(CC)COC2(CCCC2)OC1 | -9.7%
4 | NC(=O)c1ccccc1NC(=O)C(=O)Cc1nc2ccccc2[nH]c1=O | 1.25%
5 | Cc1c(C)c(C)c2cc3c(C)c(C)c(C)c(C)c3cc2c1C | 6.45%
6 | COc1cccc(C(OC(=O)c2ccccc2)c2nncc3ccccc23)c1OC (centres undefined) | 9.85%
7 | CC(=O)OCC(COC(C)=O)C(C)=O | 4.65%
8 | CNCC1OC(OC)C2OC(C)(C)OC12 (centres undefined) | -21.1%
9 | O=[N+]([O-])C1CCC(N=Nc2c(O)ccc3ccccc23)CC1 (centres undefined) | -50.6%
10 | CCC(CO)N1CNC(=S)NC1 (centres undefined) | 4.7%
11 | Cc1cc(N=Nc2ccccc2)c2cccnc2c1N | -5.15%
12 | CCOC(=O)/C(C)=C(/O)C(=O)OCC | -40.2%
13 | CCOC(=O)Nc1nc2ccccc2n1CN1CCOCC1 | -5.35%
14 | CC(=O)CCCCO | 2.8%
15 | CC(=O)n1[nH]c(=O)n(-c2ccc(Cl)cc2)c1=O | -22.2%
16 | C=CCOc1cc2c(cc1C(C)c1ccc(OCC)c(C)c1)OCO2 (centres undefined) | 7.15%
17 | CC(=O)N/N=C1\NN(C(C)=O)C2(S1)C(=O)Nc1ccccc12 (centres undefined) | 51.8%
18 | NC(CCCCn1nnc2c(=O)[nH]cnc21)C(=O)O (centres undefined) | 7.1%
19 | COCn1cnc2c(F)ncnc21 | -11.2%

From PubChem BioAssay (NCI)
